Source: PubChem BioAssay
Shiga inhibitor: A qHTS for Small Molecule Inhibitors of Shiga Toxin; inhibition, % at 38.7 µM; Vero cells, Shiga toxin protein synthesis inhibition reporter; AID 2315, 2010; hit rate 9.2% among 290,000; in the data active = inhibition mostly above about 28%, no sharp cut-off; inactive = mostly below about 43%
Pf growth 96h: Primary qHTS for delayed death inhibitors of the malarial parasite plastid, 96 hour incubation | P. falciparum luciferase reporter growth, 96 h | hit rate 6.9% among 320,000 | Potency, µM (highest dose often 28.7 µM), usual class: inhibitors
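Delayed-death screen, second-generation endpoint: infected erythrocytes, 2% hematocrit, 0.05% parasitemia final; 96 hours at 37 C, 5% CO2; luciferase detection reagent; luminescence decrease equals reduced growth.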
Pf growth 48h: Primary qHTS for delayed death inhibitors of the malarial parasite plastid, 48 hour incubation; P. falciparum luciferase growth in erythrocytes, 48 h; Potency, µM (titrated, usually from 28.7 µM), hits mostly inhibitors; hit rate 5.9% among 310,000; AID 504832, 2011
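Compounds are pin-transferred into medium, infected erythrocytes (2% hematocrit, 0.1% parasitemia final) are added, and plates sit one parasite generation at 37 C in 5% CO2. Detection reagent is then added and luminescence measured.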
Cycloheximide cs: Cycloheximide Counterscreen for Small Molecule Inhibitors of Shiga Toxin | cell reporter, cycloheximide protein synthesis inhibition counterscreen | AID 2314, 2010 | max response, % | hit rate 12% among 300,000; in the data active = max response mostly above about 13%, no sharp cut-off; inactive = mostly below about 14%; note: read at 38.3 µM for the half of the compounds with a filed dose
Large screens that a line does not name were inactive. Hits are enriched below; roughly 21% of the tested compounds scored in any of these assays. Unless noted, calls come from the whole dose curve; as a rule, active = well fitted inhibition curve with a large enough effect; inconclusive = small, poorly fitted or top-dose-only effect, or another doubt; inactive = no such curve, though single readings can be large or run the other way.

COc1ccccc1NC(=O)Nc1nc(CC(=O)Nc2cc(F)ccc2F)cs1	Pf growth 96h inconclusive (no result: Shiga inhibitor, Cycloheximide cs)
CCC(C(=O)NCc1cccnc1)n1nc(C)n2c(cc3occc32)c1=O (stereo unspecified)	none
CC(=O)Nc1ccc(S(=O)(=O)Nc2ccccc2C(=O)N2CCCC2)cc1	none
CC1CCCC(NC(=O)c2ccc3c(c2)N(Cc2ccccc2)C(=O)CS3=O)C1C (stereo unspecified)	Pf growth 96h 10.4µM, Pf growth 48h 16.5µM
O=C(NCc1ccccn1)Nc1ccccc1F	Shiga inhibitor 49, Cycloheximide cs 21
CC(OC(=O)C1CC(=O)N(Cc2ccccc2)C1)C(=O)Nc1cccc(C#N)c1 (stereo unspecified)	Pf growth 96h 6.6µM
CCOCCCn1c(SCC(=O)NCc2ccco2)nc2c(sc3ccccc32)c1=O	Pf growth 96h inconclusive, Cycloheximide cs 31.7 (no result: Pf growth 48h)
O=C(CN1CCN(c2ccccc2F)CC1)N1CCc2ccccc21	Cycloheximide cs 14.5
COc1ccc(C(=O)N2CCc3ccc(NC(=O)c4ccccn4)cc3C2)cc1F	Shiga inhibitor 55.8, Pf growth 48h inconclusive, Cycloheximide cs 41.7
Cc1cc(-c2ccc(N3CCOCC3)cc2)nc2ccccc12	Shiga inhibitor 27.6, Cycloheximide cs 30.4
CC(C(=O)Nc1ccc(Br)cc1)N(C)CC(=O)NCc1ccco1 (stereo unspecified)	none (no result: Shiga inhibitor, Cycloheximide cs)
CCOC(=O)c1cc2c(=O)n3ccccc3nc2n(Cc2ccco2)c1=NC(=O)c1ccc(OC)cc1	Pf growth 48h 9.3µM
Cc1c(NC(=O)COC(=O)CSc2ccc(C(N)=O)cc2[N+](=O)[O-])c(=O)n(-c2ccccc2)n1C	none
O=C1C=C(c2ccc(Oc3ccccc3)cc2)C[C@@H](c2ccc(F)cc2)C1	Pf growth 48h inconclusive (no result: Shiga inhibitor, Cycloheximide cs)
Cn1cc(CCC(=O)NCCCc2ccccc2)c2ccccc21	none
Cc1ccc(-c2csc3nc(=O)c(C)nn23)cc1	Pf growth 96h 5.2µM
CCCCS(=O)(=O)/C=C\C=C/S(=O)(=O)CCCC	Pf growth 96h inconclusive, Pf growth 48h 9.28µM
COc1ccc(NS(=O)(=O)c2cccc(C(=O)NNC(=O)CNC(=O)c3cccc(C)c3)c2)cc1	none
N#CCc1nc(CSc2nc3ccccc3o2)cs1	Shiga inhibitor 70, Pf growth 96h inconclusive
COc1ccc(NC(=O)CSC2=NCCN2)cc1	Pf growth 96h inconclusive
Cc1nc2cc(NC(=O)c3ccc(Cl)cc3)ccc2n1C	Pf growth 96h inconclusive, Cycloheximide cs 26 (no result: Shiga inhibitor)
COc1ccc(NC(=O)CCNC(=O)c2ccccc2Cl)cc1OC	Pf growth 96h inconclusive
Nc1nc(-c2ccccc2)cc(N2CCCCC2)n1	none (no result: Pf growth 96h)
CC(=O)c1ccc2c(c1)OCCOCCOc1ccccc1OCCOCCO2	none
CCNC(=O)C12CCC(C)(c3nc4cc(C)c(C)cc4nc31)C2(C)C (stereo unspecified)	Pf growth 48h inconclusive
O=C(/C=C/c1ccccc1)NC(N1CCOCC1)C(Cl)(Cl)Cl (stereo unspecified)	Cycloheximide cs 30
CN(C)S(=O)(=O)c1cccc(NC(=O)CSc2nnnn2-c2ccccc2)c1	Pf growth 96h inconclusive, Pf growth 48h inconclusive
CSc1nc(-c2ccc(N(C)C)cc2)c(C#N)c(=O)n1C	Shiga inhibitor 42.2, Cycloheximide cs 24.6
C/C(=N\NC(=S)Nc1cc(S(=O)(=O)N2CCOCC2)ccc1Cl)c1ccccc1F	Shiga inhibitor 74.6, Cycloheximide cs 58.8
Fc1ccc(C2=NNC(=NCc3ccccc3)SC2)cc1F	Shiga inhibitor 64.4, Pf growth 96h inconclusive, Pf growth 48h inconclusive, Cycloheximide cs 33.6
O=C(CCSc1nc(-c2ccco2)cc(C(F)(F)F)n1)NCCN1CCOCC1	none
COc1cccc2c1C(=O)C=C(C)C2=O	Pf growth 96h 14.7µM, Pf growth 48h inconclusive
NC(=O)c1ccc2c(c1)OCCO2	none
CCNC(=S)N1CCN(C(=O)C(Cc2ccccc2)NC(C)=O)CC1 (stereo unspecified)	Pf growth 96h 10µM
O=C(CSc1nc2[nH]ncc2c(=O)[nH]1)NCCc1ccccc1	none
COc1ccccc1-c1nc(-c2ccc(Br)cc2)no1	Cycloheximide cs 30 (no result: Pf growth 48h)
COc1cc(OC)cc(-n2nnnc2SCC(=O)Nc2nc3c(s2)CCCC3)c1	none (no result: Pf growth 96h)
COC(=O)c1c(NC(=O)Cn2cnc([N+](=O)[O-])n2)sc2c1CCC(C)C2 (stereo unspecified)	Pf growth 96h inconclusive, Pf growth 48h inconclusive
COC(=O)CSc1nc(NC(C)(C)C)nc(N(C)C)n1	Pf growth 96h inconclusive, Cycloheximide cs 33
CSc1ccccc1NC(=O)c1cc(CC(C)C)on1	Shiga inhibitor 69.5, Cycloheximide cs 62.3
O=C(CSc1nnc(NC(=O)Cc2ccccc2)s1)NCC1CCCO1 (stereo unspecified)	none
CC1=NN(c2ccccc2)C(=O)/C1=C/c1cccc(C)c1	none
Cc1noc(C(=O)Nc2ccc3c(c2)OCO3)c1Cl	Shiga inhibitor 79, Cycloheximide cs 37
COc1ccc(NC(=O)c2cc(-c3ccco3)on2)c(OC)c1	none
CN(CC(=O)Nc1ccc(Cl)cc1)C(=O)C1CCCC1	none (no result: Shiga inhibitor, Cycloheximide cs)
O=C1NC2(CCCCC2)C(=O)N1CC(=O)N(Cc1ccccc1)c1ccccc1	none
O=C(O)c1c(Cl)cccc1Cl	none (no result: Shiga inhibitor, Cycloheximide cs)
COc1ccc(OCC(=O)NC(=O)c2ccccc2OC)c([N+](=O)[O-])c1	none (no result: Shiga inhibitor, Cycloheximide cs)
CC(C)COc1ccc(C(=O)OCC(=O)N(C)CC(=O)Nc2ccc(F)cc2)cc1	none (no result: Shiga inhibitor, Cycloheximide cs)
Cc1ccc(NC(=O)NCc2ccccn2)c(C)c1	Pf growth 96h inconclusive
Cc1sc(NC(=O)c2ccc(Cl)s2)c(C(N)=O)c1C	Shiga inhibitor 103, Cycloheximide cs 68 (no result: Pf growth 96h)
O=C(Nc1cc([N+](=O)[O-])ccc1Cl)C(Sc1ccccc1)c1ccccc1 (stereo unspecified)	none
O=C(Nc1ccc(S(=O)(=O)N2CCOCC2)cc1)c1cccc(Br)c1	none
CCN(CCCc1ccccc1)CCCc1ccccc1	Pf growth 96h inconclusive, Pf growth 48h inconclusive
COc1ccccc1OCCSc1ncnc2nc[nH]c12	Pf growth 96h 12µM
O=C(CCNS(=O)(=O)c1ccc(Br)cc1)NCc1cccs1	none
N#C/C(=C\Nc1ccccc1O)c1nc2ccccc2o1	Shiga inhibitor 71, Pf growth 96h 10µM, Pf growth 48h 1.7µM, Cycloheximide cs 26
CC1CCN(c2ccc(C(=O)NCc3ccco3)cc2[N+](=O)[O-])CC1	Shiga inhibitor 54.2, Pf growth 96h 1.17µM, Pf growth 48h 0.828µM, Cycloheximide cs 22.0
O=C(COC(=O)Cc1ccccc1F)Nc1ccc(SC(F)F)cc1	Pf growth 96h inconclusive
Cc1ccc(N2CC(=O)N(NC(=O)c3sc4nc(C)cc(C)c4c3N)CC2=O)cc1	none
Cc1cc(C)c(C)c(S(=O)(=O)NCC(=O)NCC2CCCCC2)c1C	none
O=C(Cc1c(F)cccc1Cl)OCN1C(=O)c2ccccc2C1=O	none
FC(F)(F)c1ccc(-c2noc(-c3ccccc3)c2I)cc1	Shiga inhibitor active, Cycloheximide cs 46 (no result: Pf growth 96h, Pf growth 48h)
